The sample as a whole holds a higher share of hits than the screen did.
Shiga inhibitor – A qHTS for Small Molecule Inhibitors of Shiga Toxin; Vero cells, Shiga toxin protein synthesis inhibition reporter; inhibition, % at 38.7 µM; hit rate 9.2% among 290,000; in the data active = inhibition mostly above about 28%, no sharp cut-off; inactive = mostly below about 43%; also: 0% is about no effect
VACV Venus inh – qHTS for Stage-Specific Inhibitors of Vaccinia Orthopoxvirus: Venus Reporter Primary qHTS. hit rate 0.46% among 330,000. Vaccinia virus Venus reporter expression, fluorescence. AID 720580, 2013. Potency, µM (titrated, usually from 36.5 µM), inactives show at the highest dose activity change, negative = inhibition, most hits filed as inhibitors; calls by dose curve; tested in A549 cells; also: potency is read from the fitted curve at half-maximal effect; % is scaled to controls: 0 for no effect and ±100 for the full control effect; nearly all actives have a fitted effect of over 30% in size
MARV entry inh – qHTS for inhibitors of binding or entry into cells for Marburg Virus; Marburg virus pseudotyped entry inhibition, cell reporter; hit rate 1.8% among 300,000; Potency, µM (highest dose often 37.8 µM), for the others: at the top dose activity change, negative = inhibition, most hits filed as inhibitors; calls by dose curve; tested in HEK293 cells; also: potency is read from the fitted curve at half-maximal effect; % is scaled to controls: 0 for no effect and ±100 for the full control effect
Vaccinia mCherry – qHTS for Stage-Specific Inhibitors of Vaccinia Orthopoxvirus: mCherry Reporter Primary qHTS; Vaccinia virus mCherry reporter infection, fluorescence; Potency, µM (doses to about 36.5 µM), for the others: at the top dose activity change, negative = inhibition, usual class: inhibitors; hit rate 0.63% among 310,000; AID 720579, 2013; calls by dose curve; tested in A549 cells; also: potency is read from the fitted curve at half-maximal effect; % is scaled to controls: 0 for no effect and ±100 for the full control effect; nearly all actives have a fitted effect of over 35% in size
Cycloheximide cs – Cycloheximide Counterscreen for Small Molecule Inhibitors of Shiga Toxin; cell reporter, cycloheximide protein synthesis inhibition counterscreen; max response, %; hit rate 12% among 300,000; in the data active = max response mostly above about 13%, no sharp cut-off; inactive = mostly below about 14%; also: read at 38.3 µM for the half of the compounds with a filed dose; 0% is about no effect
Lassa entry inh – qHTS for Inhibitors of binding or entry into cells for Lassa Virus | Lassa virus pseudotype entry inhibition, cell reporter | Potency, µM (titrated, usually from 37.9 µM), for the others: at the highest dose activity change, negative = inhibition, most hits filed as inhibitors | hit rate 1.2% among 300,000; calls by dose curve; tested in HEK293 cells; also: potency is read from the fitted curve at half-maximal effect; % is scaled to controls: 0 for no effect and ±100 for the full control effect; nearly all actives have a fitted effect of over 50% in size
Active calls of the source: *; [ ] = dose if it differs, or a comment.

Screening Cc1cc2ccccn2c1C(=S)NC(=O)c1ccccc1 returned Shiga inhibitor 37.2*, VACV Venus inh -8.4%, MARV entry inh inconclusive, Vaccinia mCherry -0.5%, Cycloheximide cs 15.8 and Lassa entry inh 21.2%.
Screening O=C(NNC(=O)C1CC1c1ccccc1)Nc1ccccc1 (stereo unspecified) returned Shiga inhibitor -5.1, VACV Venus inh -6.3%, MARV entry inh 12.6%, Vaccinia mCherry inactive, Cycloheximide cs 2.7 and Lassa entry inh -1.2%.
For CCCNC(=O)c1ccc(CN2CCc3ccccc3C2)cc1 the results were Shiga inhibitor 9.3, VACV Venus inh -10.7%, MARV entry inh -10.8%, Cycloheximide cs -1.8 and Lassa entry inh 7.2%.
For Cc1ccc(-n2c(C)nc3c(cnn3-c3ccc(F)cc3)c2=O)cc1 the results were Shiga inhibitor -4.0, VACV Venus inh -18.8%, MARV entry inh inconclusive, Vaccinia mCherry -15.8%, Cycloheximide cs -0.5 and Lassa entry inh -12.3%.
Screening CCOC(=O)[C@]12CCC=C1N(Cc1ccc(Cl)cc1Cl)C(=O)[C@H](CC(=O)N1CCSCC1)C2 returned VACV Venus inh -4.2% and Vaccinia mCherry -0.9%.
Cc1cccc(C)c1NC(=O)/C(C#N)=C/c1cccs1 was read as Shiga inhibitor -2.0, VACV Venus inh 2.6%, MARV entry inh -7.2%[46.1 µM], Vaccinia mCherry -9.0%, Cycloheximide cs -1.0 and Lassa entry inh -26.7%.
`Cc1ccc(OCCCCn2c(CCNC(=O)C3CCCCC3)nc3ccccc32)cc1` gave VACV Venus inh -18.3% and Vaccinia mCherry -22.1%.
Screening CCc1cccc(N=c2c([N+](=O)[O-])nn(-c3ccc4c(c3)OCCO4)n2O)c1 returned Shiga inhibitor 71.3*, VACV Venus inh 1.5%, MARV entry inh inconclusive, Vaccinia mCherry -25.6%, Cycloheximide cs 11.3 and Lassa entry inh inconclusive.
`CCOc1ccc(NC(=O)Cn2cc(S(=O)(=O)NC)c(S(=O)(=O)NC)c2)cc1` gave VACV Venus inh -9.2%, Vaccinia mCherry -12.1% and Lassa entry inh 0.3%[46.1 µM].
Screening CCc1cc(C(=O)COc2ccc(F)cc2)c(O)cc1O returned Shiga inhibitor 40.3*, MARV entry inh inconclusive, Cycloheximide cs 19.6* and Lassa entry inh 1.4%.
Cc1nn(C(C)C)c(C)c1CN1CCCC(C(=O)c2cccc(OC(C)C)c2)C1 (stereo unspecified) was read as Shiga inhibitor -7.3, VACV Venus inh -13.8%, MARV entry inh 12.6µM*, Vaccinia mCherry -25.2%, Cycloheximide cs -2.6 and Lassa entry inh inconclusive.
CCOC(=O)N/N=C(\C)c1ccc(Br)cc1 was read as Shiga inhibitor 64.9, VACV Venus inh -6.6%, MARV entry inh inconclusive, Vaccinia mCherry -2.9%, Cycloheximide cs 30.6* and Lassa entry inh -21.1%.
Screening O=C(Nc1c2c(nn1-c1ccccc1)CS(=O)(=O)C2)c1ccc2c(c1)OCO2 returned Shiga inhibitor -10.5, VACV Venus inh -10.9%, MARV entry inh 0.4%, Vaccinia mCherry inactive, Cycloheximide cs -2.0 and Lassa entry inh -12.1%.
Screening Cc1nn(-c2ccccc2)c(N)c1N=Nc1ccc(Cl)cc1 returned Shiga inhibitor 102.0*, VACV Venus inh inconclusive, MARV entry inh inconclusive, Vaccinia mCherry -25.6%, Cycloheximide cs 29.2* and Lassa entry inh inconclusive.
For COc1cc(OC)cc(C(=O)Nc2cccc(NC(=O)c3cccs3)c2)c1 the results were VACV Venus inh -19.4% and Vaccinia mCherry inactive.
Screening Cc1cc(/C=C2\C=Cc3ccccc32)cc(C)c1[N+](=O)[O-] returned VACV Venus inh -9.8% and Vaccinia mCherry -10.8%.
For COc1cccc(NC(=O)CCC(=O)N2Cc3ccccc3Oc3ncccc32)c1 the results were VACV Venus inh -8.4%, Vaccinia mCherry -15.0% and Lassa entry inh 10.1%[46.1 µM].
CCN(CC)S(=O)(=O)c1ccc(N=Nc2cc(C)cc(Br)c2O)cc1 was read as VACV Venus inh 0.5%, MARV entry inh -23.6%, Vaccinia mCherry -14.9% and Lassa entry inh -1.9%.
`CC(/C=C/c1ccccc1F)=N\NC(=O)c1cccc(F)c1` gave Shiga inhibitor 64.6*, VACV Venus inh -24.9%, MARV entry inh inconclusive, Vaccinia mCherry inconclusive, Cycloheximide cs 46.2* and Lassa entry inh inconclusive.
CCOc1ccc(-c2nc(C#N)c(NCC3CCCO3)o2)cc1 (stereo unspecified) was read as Shiga inhibitor 28.0, MARV entry inh -12.7%, Cycloheximide cs 12.8 and Lassa entry inh -19.4%.
`COc1cccc(C(=O)N(Cc2cc3ccc(C)cc3nc2N(C)C)C2CC2)c1OC` gave VACV Venus inh -4.2% and Vaccinia mCherry -15.7%.
`COc1ccc(/C=C/C(=O)O/N=C(\N)c2cccnc2)cc1OC` gave Shiga inhibitor 24.9, MARV entry inh 0.0% and Cycloheximide cs 28.6*.
Cn1cccc1C(=O)NCCc1ccccc1 was read as Shiga inhibitor 51.3*, VACV Venus inh 2.3%, MARV entry inh inconclusive, Vaccinia mCherry 5.7%, Cycloheximide cs 23.5* and Lassa entry inh inconclusive.
`COc1ccccc1C1CN(CCNC(=O)c2ccc3c(c2)OCCO3)Cc2ccccc2O1` (stereo unspecified) gave VACV Venus inh -3.4% and Vaccinia mCherry -13.8%.
`O=C(CSc1nc2ccccc2c(=O)n1NC(=O)c1ccccc1)c1ccccc1` gave Shiga inhibitor 73.7*, MARV entry inh -1.3%, Cycloheximide cs 40.8* and Lassa entry inh inconclusive.
Screening CN(/N=C/c1ccncc1)c1cnc2ccccc2n1 returned Shiga inhibitor 75.3*, VACV Venus inh -11.0%, MARV entry inh 1.9%, Vaccinia mCherry -3.7%, Cycloheximide cs 47.9* and Lassa entry inh inconclusive.
Screening Cc1nn(-c2ccccc2)c(C)c1/C=N/NC(=O)c1cc(-c2cccs2)[nH]n1 returned Shiga inhibitor -8.8, MARV entry inh inconclusive, Cycloheximide cs 5.4 and Lassa entry inh inconclusive.
COc1cc(CNCCCN2CCOCC2)ccc1OCC(=O)Nc1cccc(C(F)(F)F)c1 was read as Shiga inhibitor -19.9, VACV Venus inh -13.4%, MARV entry inh inconclusive, Vaccinia mCherry inactive, Cycloheximide cs 0.4 and Lassa entry inh inconclusive.
`COc1ccc(-n2c(=O)c3c4c(sc3n(Cc3c(F)cccc3Cl)c2=O)CN(C(C)=O)CC4)cc1OC` gave VACV Venus inh -1.3%, Vaccinia mCherry -16.9% and Lassa entry inh -10.1%[46.1 µM].
`Cc1[nH]c2ccc3ncccc3c2c1C` gave Shiga inhibitor -25.4, VACV Venus inh -1.5%, MARV entry inh 11.2%, Vaccinia mCherry inactive, Cycloheximide cs 14.6* and Lassa entry inh inconclusive.
`CCOC(=O)N1CCN(C(=O)CSc2nnc(-c3ccc(C(C)(C)C)cc3)o2)CC1` gave Shiga inhibitor -7.9, VACV Venus inh inconclusive, MARV entry inh inconclusive, Vaccinia mCherry 5.62µM*, Cycloheximide cs 1.1 and Lassa entry inh 7.2%.

Source: PubChem BioAssay (National Center for Advancing Translational Sciences (NCATS))
